High-throughput results as filed in PubChem BioAssay.
Bm FixLJ act = increases Burkholderia fixLJ two-component signaling. z-score (concentration not given with the values). B. multivorans fixK-promoter GFP reporter, 18 h; stronger effect = higher value. hit rate 0.3% among 29,000;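 active = replicate mean overnight rise in green fluorescent reporter signal, 3 or more SD over negative controls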
Starred values were filed as active, the others as inactive; ! = not confirmed by another sample. Only a selection was taken, and hits are over-represented in it overall.

Screening COc1ccccc1NC(=O)c1sc(-c2ccc(Cl)cc2)cc1N returned Bm FixLJ act 4.15*.
Cc1ccc(NS(=O)(=O)c2ccc3c(c2)CCN3C(=O)C2CC2)c(C)c1 was read as Bm FixLJ act -1.13.
For O=C(Cn1ncc2c3ccccc3n(Cc3cccc(Cl)c3)c2c1=O)NCCCc1ccccc1 the results were Bm FixLJ act 19.5*.
CCn1cnnc1CCNc1cc(-c2ccccc2F)nc2ccnn12 was read as Bm FixLJ act -3.48.
Screening CC(=O)c1cccc(NC(=O)C(Cc2ccccc2)NS(=O)(=O)c2ccc(Br)s2)c1 (stereo not drawn) returned Bm FixLJ act 1.96.
`CC1CCc2noc(NC(=O)c3ccccc3[N+](=O)[O-])c2C1` (stereo not drawn) gave Bm FixLJ act 3.56*.
Screening Cc1ccc(Cl)c2c1N[C@@H](c1ccc(C(=O)O)cc1)[C@H]1CC=C[C@@H]21 returned Bm FixLJ act -2.67.
For COc1ccc(Nc2nc3ccccc3nc2NS(=O)(=O)c2ccc(C)cc2)c(OC)c1 the results were Bm FixLJ act -0.4.
For CCCN1CCN(C(=O)Cn2ncc3c4ccccc4n(Cc4cccc(Cl)c4)c3c2=O)CC1 the results were Bm FixLJ act 14.1*.
`O=C(Cn1nnc(-c2ccc(Cl)cc2)n1)NCc1ccc(F)cc1` gave Bm FixLJ act -2.33.
Cc1ccc(C)c(Cn2c3ccccc3c3cnn(CC(=O)NC(C)CCc4ccccc4)c(=O)c32)c1 (stereo not drawn) was read as Bm FixLJ act -4.16.
Screening O=C(Cn1c(=O)n(-c2ccccc2)c(=O)c2c3c(sc21)CCCC3)Nc1ccccc1 returned Bm FixLJ act 0.28.
COc1ccc2nc(NS(=O)(=O)c3ccc(C)cc3)c(Nc3cc(Cl)ccc3OC)nc2c1 was read as Bm FixLJ act -4.1.
For Cc1ccc(CNC(=O)c2nc(SCc3ccc(C)cc3)ncc2Cl)cc1 the results were Bm FixLJ act -2.59.
`CCc1ccccc1N1CC(c2nc3ccccc3n2CCOc2ccc(Cl)c(C)c2)CC1=O` (stereo not drawn) gave Bm FixLJ act 0.81.
COc1ccc(-n2ccnc2CN2CC3NCCOC3C2)cc1 (stereo not drawn) was read as Bm FixLJ act 0.31.
For C=C(C)Cn1c(SCC(=O)c2ccccc2)nc2sc3c(c2c1=O)CCCC3 the results were Bm FixLJ act 1.63.
Screening CCOC(=O)[C@]12COCCC1CN(C(=O)CNc1cccnc1)C2 (stereo partly drawn) returned Bm FixLJ act 0.6.
`O=C(c1nnc2n1CCCCC2)N1CC(O)C(Cc2ccnc3ccccc23)C1` (stereo not drawn) gave Bm FixLJ act -3.94.
`Cc1ccc(NC(CNS(=O)(=O)c2ccc(Cl)cc2)c2ccccc2)cc1` (stereo not drawn) gave Bm FixLJ act -0.49.
Cc1ccc(C(=O)c2cn(Cc3ccccc3F)c3cc4c(cc3c2=O)OCO4)cc1 was read as Bm FixLJ act -0.42.
Cc1cc(C)c(Cn2c3ccccc3c3cnn(CC(=O)NCCC4=CCCCC4)c(=O)c32)c(C)c1 was read as Bm FixLJ act -1.87.
`Cc1cccc(CCNC(=O)c2cc3c(=O)n(C)c4ccccc4c3n2C)c1` gave Bm FixLJ act 0.06.
Cc1ccc(Nc2c(-c3ccc(Br)o3)nc3ccccn23)cc1 was read as Bm FixLJ act -1.01.
For O=C(Cn1ncc2c3ccccc3n(Cc3ccccc3F)c2c1=O)N1CCCCC1 the results were Bm FixLJ act -0.13.
Screening O=C(O)c1ccc(NCc2nc3ccccc3n2CCOc2ccccc2Cl)cc1 returned Bm FixLJ act 0.09.
`COc1cc(OC)cc(-n2c(=O)c3ccccc3n(Cc3ccccc3C#N)c2=O)c1` gave Bm FixLJ act -0.5.
`Nc1ncc(C(=O)NCc2nncn2C2CCCCC2)c(C(F)(F)F)n1` gave Bm FixLJ act -0.1.
`CCCCN(C)CCCNC(=O)Cn1ncc2c3ccccc3n(Cc3cccc(Cl)c3)c2c1=O` gave Bm FixLJ act 6.4*.
`CC(C)c1ccc(/C=C(\C#N)c2nc(-c3ccc(O)cc3)cs2)cc1` gave Bm FixLJ act 8.4*.
Screening O=C(Cn1ncc2c3ccccc3n(Cc3cccc(Cl)c3)c2c1=O)NCCC1=CCCCC1 returned Bm FixLJ act 13.1*.
Screening Cc1noc(C)c1CN1CCc2c(C(=O)NCC(F)(F)F)csc2C1 returned Bm FixLJ act 0.66.
Cc1ccccc1C(=O)Nc1cccc(OCc2cc(=O)n3c(C)csc3n2)c1 was read as Bm FixLJ act -0.23.
For Cc1ccc(Nc2c(-c3c[nH]c4ccccc34)nc3ccccn23)cc1 the results were Bm FixLJ act 4.58*.
CCn1cc(C(=O)N2CCN(c3cc(Cl)ccc3C)CC2)c2cc(OC)c(OC)cc2c1=O was read as Bm FixLJ act -0.14.
Screening CCOC(=O)C1CCN(C(=O)Cn2ncc3c4ccccc4n(Cc4ccccc4)c3c2=O)CC1 returned Bm FixLJ act -2.37.
For CCN(CC)c1ccc2cc(-c3nnc(-c4cccc(Cl)c4)o3)c(=O)oc2c1 the results were Bm FixLJ act -8.86.
Screening CCCCN(CC)CCCNC(=O)Cn1ncc2c3ccccc3n(Cc3ccc(F)cc3)c2c1=O returned Bm FixLJ act -3.43.
Screening Cc1cc(C)c(Cn2c3ccccc3c3cnn(CC(=O)NC4CCCCCC4)c(=O)c32)c(C)c1 returned Bm FixLJ act 1.5.
Screening COc1cc(NC(=O)c2cc(-c3ccc4c(c3)OCO4)on2)cc(OC)c1OC returned Bm FixLJ act 3.73*.
O=c1oc2cc(O)ccc2cc1-c1nnc(Nc2ccccc2F)s1 was read as Bm FixLJ act 23.4*.
For O=C(Nc1onc2c1CCCC2)c1ccc(Cl)cc1 the results were Bm FixLJ act -1.29.
`Cc1ccc(OCCn2c(CNc3cccc(C)c3)nc3ccccc32)cc1` gave Bm FixLJ act 2.01.
`COc1ccc(-c2c(C#N)c(SCC(=O)Nc3ccc(C)c(C)c3)nc(C)c2C(=O)Nc2ccc(Cl)cc2)cc1` gave Bm FixLJ act -1.76.
For NC(CO)C(=O)NNCc1ccc(O)c(O)c1O (stereo not drawn) the results were Bm FixLJ act 3.05*!.
For Cc1csc2nc(COc3cccc(NC(=O)c4ccccc4F)c3)cc(=O)n12 the results were Bm FixLJ act 3.03*.
Screening CC(C)N(Cc1ccccc1)C(=O)Cn1ncc2c3ccccc3n(Cc3ccccc3)c2c1=O returned Bm FixLJ act 0.03.
For Cc1ccc(-c2nc(S(=O)(=O)c3ccccc3)c(N3CCN(c4ccccc4)CC3)o2)cc1 the results were Bm FixLJ act 0.96.
`COc1ccc(C(=O)Nc2cc(-c3nc4ccccc4s3)ccc2OC)cc1` gave Bm FixLJ act 0.46.
Screening O=C1C2=C(Nc3ccccc3SC2c2ccc(C(F)(F)F)cc2)c2ccccc21 (stereo not drawn) returned Bm FixLJ act 1.37.
Screening O=c1oc2c3c(ccc2c2ccccc12)OCN(Cc1ccccc1Cl)C3 returned Bm FixLJ act 0.8.
`O=C(Cn1ncc2c3ccccc3n(Cc3ccc(Cl)cc3)c2c1=O)N1CCCCCC1` gave Bm FixLJ act 6.38*.
Screening CCOc1ccc2cc(-c3nnc(Nc4ccc(C)cc4)s3)c(=O)oc2c1 returned Bm FixLJ act -0.47.
For O=C(CSc1nc2c(oc3ccccc32)c(=O)n1-c1ccccc1)Nc1ccc(F)c(Cl)c1 the results were Bm FixLJ act 0.24.
Screening COc1cccc(NC(CNS(=O)(=O)c2ccc(C)cc2)c2ccccc2)c1 (stereo not drawn) returned Bm FixLJ act 1.02.
